Screening results (PubChem BioAssay)
An excerpt weighted towards active compounds, which were near 8% of everything screened.
SW480 rereplic: DNA re-replication induction in SW480 cells; SW480 DNA re-replication, Hoechst DNA content imaging, 48 h; Potency, µM (highest dose often 46.1 µM), without a hit: at the highest dose re-replication activation, actives largely listed as activators; 1.8% of 340,000 active; further: % of control where 0% means no effect; nearly all actives have a fitted effect of over 55% in size
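Per well, 250 cells were exposed to pinned compound for 48 hr. Nuclear DNA was visualised with Hoechst (40 min, 37 C) and total object intensity recorded by fluorescence scanning.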
MCF10A rerep: inducers of DNA re-replication in MCF 10A breast cells. MCF 10A DNA re-replication, Hoechst nuclear intensity, 48 h. Potency, µM (doses to about 46.1 µM), inactives show top-dose activity, positive = re-replication, most hits filed as activators. 2.9% of 350,000 active. AID 624296; further: % of control where 0% means no effect; nearly all actives have a fitted effect of over 50% in size
HT1080-NT tox: kills 2HG-producing HT-1080-NT fibrosarcoma cells; HT-1080-NT fibrosarcoma viability, CellTiter-Glo ATP luminescence, 48 h; Potency, µM (doses to about 46.1 µM), for inactives: at the top dose activity, negative = less viability, hits mostly cytotoxic; 1.6% of 360,000 active;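 further: NT is the 2HG producing partner of a matched IDH1 knockdown line; 0% = DMSO-treated cells and -100% = media-only wells without cells; nearly all actives have a fitted effect of over 55% in size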
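Viability by CellTiter-Glo luminescence after 48 h compound exposure at 37C of HT-1080-NT cells (750/well, RPMI, 5% FBS). % activity scaled between DMSO wells and medium-only wells, then curve-fitted and categorized by curve class.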
KB-V1 MDR tox: kills drug-selected multidrug resistant KB-V1 cells; KB-V1 MDR cells viability, CellTiter-Glo, 72 h; 3.4% of 400,000 active; Potency, µM (doses to about 46.1 µM), hits mostly cytotoxic; AID 1347076; further: on the % scale 0 is the no-effect control and ±100 the full control effect; nearly all actives have a fitted effect of over 60% in size
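Readout: CellTiter-Glo luminescence, 10 min after addition. Cells: KB-V1 MDR subline, 72 h at 37 degrees C with compound. Analysis: corrected, normalized data fitted to concentration-effect curves.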
KB-3-1 cytotox: kills parental KB-3-1 adenocarcinoma cells. KB-3-1 viability, CellTiter-Glo ATP luminescence, 72 h. Potency, µM (doses to about 46.1 µM), actives largely listed as cytotoxic. 1.4% of 400,000 active. AID 1347075; further: on the % scale 0 is the no-effect control and ±100 the full control effect; nearly all actives have a fitted effect of over 60% in size
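72 h, 37 °C compound treatment of KB-3-1 parental cells; CellTiter-Glo added, 10 min, luminescence read. Data corrected against DMSO-only plates and normalized before curve fitting.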
HT1080 IDH1KD tx: toxicity to HT-1080 IDH1 knockdown cells (counter line) | HT-1080 IDH1 knockdown viability, ATP luminescence, 48 h | Potency, µM (highest dose often 46.1 µM), inactives show top-dose activity, negative = toxicity, most hits filed as cytotoxic | 2% of 360,000 active | AID 686971;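 further: 0% = DMSO wells and -100% = cell-free medium wells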
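Using the IDH1-knockdown HT-1080 line run in the same batch and compound series as the NT line, viability after 48 h at 37 °C was determined by CellTiter-Glo luminescence and expressed as % activity.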
Numbers without * were called inactive; i = inactive; ? = inconclusive; nt = no result given; [ ] = dose if it differs, or a comment. The call rests on the fitted dose curve; in most records, active means well fitted curve in the direction sought with a large enough effect; inconclusive means small, poorly fitted or top-dose-only effect, or another doubt; inactive means no such curve, though single readings can be large; an effect the other way counts as inactive or inconclusive. Potency means the concentration at half of the fitted maximal effect.

SMILES | SW480 rereplic | MCF10A rerep | HT1080-NT tox | KB-V1 MDR tox | KB-3-1 cytotox | HT1080 IDH1KD tx
CC(=O)/C(C#N)=C1\NC(=O)C(Cc2cc(Cl)ccc2Cl)S1 (stereo not given) | -13% | 17% | 23µM* | 6.5µM* | 15µM* | ?
COc1ccc(N(CC(=O)NCc2cccc(OC)c2)S(=O)(=O)c2c(C)noc2C)cc1 | 2% | 12% | 5% | 13µM* | i | 2%
Cc1ccc(C2CC(=O)Nc3c2c(C)nn3-c2nc(C)cc(C)n2)c(C)c1 (stereo not given) | nt | nt | nt | i | i | nt
Cn1cccc1C(=O)NCc1ccccn1 | 0% | 1% | 0% | i | i | 0%
COc1ccc(Cn2c(O)c(C=Nc3ccccc3)c3ccccc3c2=O)cc1 | -15% | -2% | 7% | i | i | 6%
CCOC(=O)C1CCCN(S(=O)(=O)c2ccc3c(c2)CCN3C(=O)CC)C1 (stereo not given) | nt | nt | nt | i | i | nt
OCc1ccnc2c(O)cccc12 | 1.2µM* | 5.2µM* | -8% | ? | ? | -16%
CCC[C@@H](CN1CCC[C@H]1CN1C(N)=NC[C@@H]1Cc1ccccc1)N1C[C@@H]([C@H](C)CC)N(CCCC2CCCC2)C1=N | ? | 18µM* | ? | i | ? | ?
OC[C@@H]1CN(Cc2ccc(-c3ccccc3)cc2)C[C@H](n2cnc3c(N4CCCC4)ncnc32)O1 | nt | nt | ? | i | i | ?
O=c1c(/C=C(\O)c2ccc(F)cc2)nc2ccccc2n1-c1ccccc1 | 20% | 6% | 8% | i | i | 18%
Fc1ccc(-c2nc3n(n2)Cc2ccccc2-3)cc1 | 1% | 14% | 26µM* | ? | ? | 15µM*
CCCCCCc1cc2cc(C(=O)NC)c(=N)oc2cc1O | 13µM* | ? | 4% | i | i | 23%
Cc1cccc(Nc2nc(N)c([N+](=O)[O-])c(NCCO)n2)c1 | -14% | -1% | 0% | i | i | -1%
COc1ccc(Cc2nnc(NC(C)=O)s2)cc1 | -17% | 14% | -1% | i | i | 1%
Cc1ccc(Sc2c(C)nn(C(=O)c3ccc(Br)cc3)c2C)cc1 | nt | nt | nt | i | i | nt
Cc1cccc(N2C(=O)CN(Cc3sccc3C)C2=S)c1 | 4% | 0% | 1% | 23µM* | ? | 0%
CCOC(=O)c1cnc(-n2nc(C)cc2C)nc1NC(C)c1ccccc1 (stereo not given) | -2% | 13% | 2% | 1µM* | ? | 1%
CC1=CC(C)(C)NC(=S)N1c1ccc([N+](=O)[O-])cc1 | -10% | -25% | -27% | i | i | ?
O=S(=O)(c1ccc(S(=O)(=O)N2CCC3(CC2)OCCO3)cc1)N1CCCC1 | 8% | -5% | 10% | i | i | 4%
COc1ccc(OC)c(NC(=O)c2cc3n(n2)C(C(F)(F)F)CC(c2ccc4c(c2)OCO4)N3)c1 (stereo not given) | 13% | 4% | ? | 12µM* | ? | ?
Cn1c(/C(C#N)=C(\O)c2cccc(F)c2)nc2ccccc21 | 114% | 20% | ? | i | i | ?
COc1ccc(CCNc2oc(COc3ccccc3)nc2C#N)cc1 | -1% | 5% | 1% | 16µM* | i | 0%
O=c1[nH]c(=O)n(Cc2ccco2)c2c1C(C(F)(F)F)(C(F)(F)F)N=C(CCc1ccccc1)N2 | 24% | ? | ? | i | i | 10µM*
C=CCC1(CC=C)CCCN1C(=O)c1cc(COc2ccc(F)c(F)c2)on1 | -15% | -2% | -5% | i | i | -24%
C=C(C)COc1ccc(-c2ncncc2-c2ccc(Br)cc2)c(O)c1 | 1% | ? | ? | i | i | -28%
SMILES | SW480 rereplic | MCF10A rerep | HT1080-NT tox | KB-V1 MDR tox | KB-3-1 cytotox | HT1080 IDH1KD tx
c1ccc2c(c1)OCC(c1csc3ncnc(N4CCCC4)c13)O2 (stereo not given) | 2% | -1% | -22% | 13µM* | ? | -18%
O=S(=O)(NC1c2cccc3cccc(c23)C1N1CCNCC1)c1ccccc1 (stereo not given) | 8% | -1% | ? | i | i | ?
CCN1CCN(CCCNC(=O)c2ccc(/C=C3/Oc4ccccc4N(Cc4cccc(C)c4)C3=O)cc2)CC1 | 2.6µM* | 1.8µM* | -3% | i | i | -2%
Cc1ccc([N+](=O)[O-])cc1NC(=O)CCCOc1ccccc1 | -3% | 9% | 27% | 10µM* | i | 18%
COc1ccc(-c2cc(C(=O)N3CC4(C)CC3CC(C)(C)C4)no2)cc1OC (stereo not given) | -6% | ? | 8% | 21µM* | i | -2%
CN(c1ccccc1)c1cc(Br)nc(Br)c1 | -8% | 1% | -26% | 21µM* | ? | -20%
O=[N+]([O-])c1ccc(O)c(NC(=S)Nc2ccccc2)c1 | -3% | -2% | -15% | i | i | ?
CCOC(=O)c1cc(OC(=O)c2cc(OC)c(OC)c(OC)c2)n(-c2ccccc2)n1 | nt | nt | nt | i | i | nt
O=C(Nc1sc2c(c1CN1CCOCC1)CCC2)c1ccc(F)cc1 | -5% | 3% | 8% | 2.1µM* | i | 8%
CC1CCN(C(=O)C(NS(=O)(=O)c2cccc3nsnc23)C(C)C)CC1 (stereo not given) | -22% | 4% | 0% | i | i | -5%
O=C(Oc1c(-c2ccccc2)oc2ccccc2c1=O)c1ccccc1 | -2% | ? | -22% | 12µM* | ? | -26%
COc1ccc(C(=O)Nc2cccc3c2CCCC3)cc1 | ? | 13µM* | ? | i | 23µM* | ?
Cc1ccccc1CS(=O)(=O)c1nnc([C@H](CC(C)C)NC(=O)OC(C)(C)C)o1 | ? | 25% | 11µM* | i | ? | 4µM*
O=C(Cn1ncc(Cl)c(Cl)c1=O)NCC1CCCCC1 | ? | 5.8µM* | ? | i | 15µM* | ?
CCOC(=O)c1c(NC(=O)CSc2cn(CCNC(=O)c3ccc(OC)cc3)c3ccccc23)sc2c1CCCC2 | nt | nt | nt | i | i | nt
CC1=C(C(=O)OCC2CCCCC2)C(c2ccc(O)cc2)NC(=O)N1 (stereo not given) | -1% | 3% | 0% | i | i | -22%
CC(C)CCn1c(=O)c2ccccc2n2c(CN3CCCC3)nnc12 | -12% | -3% | 0% | i | i | 10%
O=C(CNS(=O)(=O)c1ccc(Br)s1)N1CCCC1 | 2% | 6% | 6% | i | i | 8%
O=C(Oc1ccc(=O)n(-c2ccccc2)n1)c1ccc(Cl)cc1 | -1% | -8% | 8% | i | i | 14%
COc1ccc2[nH]c3c(c2c1)CCN1C(=O)C(CC(=O)NCCc2ccccn2)C[C@H](C(=O)N2CCCCC2)[C@@]31CCc1ccccc1 (stereo not given in full) | ? | 23% | 2% | i | i | 1%
